Source: PubChem BioAssay (National Center for Advancing Translational Sciences (NCATS))
Shown are actives, neighbours in structure and some others; about 6.3% of the full set was active somewhere.
TGFb SMAD3 inh – blocks TGF-b signaling. HepG2 CAGA-GFP TGF-b/SMAD3 reporter, GFP fluorescence, 18 h; TGF-beta stimulated, 500 pg/mL final. Potency, µM (series often up to 46.1 µM), for the others: at the highest dose activity, negative = inhibition, hits mostly inhibitors. hit rate 1.2% among 410,000. AID 588855; further: on the % scale 0 is the no-effect control and ±100 the full control effect; nearly all actives have a fitted effect of over 65% in size
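HEPG2 CAGA-GFP, 1000 cells/well; 2 h settle, 37 C; cpd via pin tool; TGF-b 500 pg/mL final; 18 h, 37 C; GFP imaging ex488/em500-530; %Activity normalised to -TGF-b and +DMSO controls; CRC fit, curve class.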
RORgamma inh – ROR gamma (mouse) transcription inhibition; P51450; Drosophila S2 Gal4-RORgamma UAS-luciferase reporter, 20 h; hit rate 5.4% among 310,000; Potency, µM (doses to about 53.6 µM), without a hit: at the highest dose activity change, negative = inhibition, most hits filed as inhibitors; further: on the % scale 0 is the no-effect control and ±100 the full control effect; nearly all actives have a fitted effect of over 60% in size
Target sequence (P51450 whole entry, looked up, the tested form may be a part): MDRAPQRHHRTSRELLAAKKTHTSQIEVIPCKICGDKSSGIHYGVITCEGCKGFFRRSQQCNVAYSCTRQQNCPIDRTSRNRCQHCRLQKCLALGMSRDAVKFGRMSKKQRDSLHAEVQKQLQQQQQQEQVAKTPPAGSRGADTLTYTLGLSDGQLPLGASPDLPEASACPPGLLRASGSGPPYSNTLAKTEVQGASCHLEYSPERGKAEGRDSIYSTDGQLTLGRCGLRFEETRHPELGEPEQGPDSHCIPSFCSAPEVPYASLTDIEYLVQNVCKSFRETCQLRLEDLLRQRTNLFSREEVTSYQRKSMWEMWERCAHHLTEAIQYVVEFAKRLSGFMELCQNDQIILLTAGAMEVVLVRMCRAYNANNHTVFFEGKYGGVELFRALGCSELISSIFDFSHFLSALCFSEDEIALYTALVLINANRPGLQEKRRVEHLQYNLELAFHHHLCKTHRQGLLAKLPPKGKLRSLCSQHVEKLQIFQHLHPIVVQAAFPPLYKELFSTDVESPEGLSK
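In this cell-based reporter format, copper sulfate (700 uM final) drives Gal4–ROR gamma fusion expression from a metallothionein promoter in Drosophila Schneider cells; compounds preincubated 1 hr, reporter read after 20 hr at ambient temperature.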
ATXN viability – reduces viability in counter-screen for ATXN expression inhibitors. hit rate 0.49% among 400,000. AID 651635. Potency, µM (doses to about 56.7 µM), most hits filed as cytotoxic. S2 cells (HEK-293 line with an ATXN2-luciferase reporter) viability, CellTiter-Fluor protease fluorescence, 24 h; further: nearly all actives have a fitted effect of over 40% in size
HepG2 viability – HepG2 cytotoxicity, counter-screen for TGF-b inhibitors. HepG2 CAGA-GFP viability, ATP luminescence, 18 h. Potency, µM (highest dose often 46.1 µM), for inactives: top-dose activity change, negative = cytotoxicity, most hits filed as cytotoxic. hit rate 0.76% among 410,000
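HepG2 CAGA-GFP cells (1000/well, DMEM with 1% FBS) received compound, then TGF-beta at 500 pg/mL final, and were incubated 18 hours at 37 degrees C. Viability was read by CellTiter-Glo luminescence. Media-only wells were set as complete cell-killing and DMSO as no toxicity.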
ATXN2 expr inh – reduces ATXN2 reporter expression in HEK-293 cells | hit rate 0.72% among 360,000 | HEK-293 ATXN2-luciferase reporter, luminescence, 24 h | Potency, µM (titrated, usually from 57 µM), for inactives: top-dose activity change, negative = inhibition, most hits filed as inhibitors; further: on the % scale 0 is the no-effect control and ±100 the full control effect; nearly all actives have a fitted effect of over 55% in size
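ATXN2-luciferase reporter cells (luciferase flanked by upstream and downstream ATXN2 gene portions) were treated 24 h at 37 °C with compounds at up to 57 uM. SteadyGlo luminescence gave expression; GF-AFC fluorescence gave viability.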
VP16 counter – counter-screen for ROR gamma inhibitors: Gal4-VP16 reporter | Drosophila S2 Gal4-VP16 UAS-luciferase, luminescence, 20 h | Potency, µM (series often up to 53.6 µM), inactives show at the highest dose activity, negative = inhibition, most hits filed as inhibitors | hit rate 3.5% among 310,000 | AID 2546;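 further: Gal4-VP16 expression switched on by copper sulfate through the metallothionein promoter; on the % scale 0 is the no-effect control and ±100 the full control effect; nearly all actives have a fitted effect of over 50% in size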
* = called active by the depositor; i = inactive; ? = inconclusive; . = not tested or not shown. The call rests on the fitted dose curve; in most records, active means well fitted curve in the direction sought with a large enough effect; inconclusive means small, poorly fitted or top-dose-only effect, or another doubt; inactive means no such curve, though single readings can be large; an effect the other way counts as inactive or inconclusive. Potency means the concentration at half of the fitted maximal effect.

SMILES	TGFb SMAD3 inh	RORgamma inh	ATXN viability	HepG2 viability	ATXN2 expr inh	VP16 counter
CC(=O)N(Cc1cccnc1)c1nc2c(F)cc(F)cc2s1	-21%	.	.	-20%	.	.
CCN1C(=O)c2ccccc2Sc2ccc(NC(=O)Nc3cc(C)cc(C)c3)cc21	6.3µM*	.	.	-30%	.	.
O=[N+]([O-])c1cccc(C2=NC(c3ccccc3)CO2)c1 (configuration not stated)	-6%	-1%	i	-7%	39%	-12%
Cn1c(=N)n(CC(=O)c2ccc(Br)s2)c2ccccc21	1%	23%	?	-52%	23%	2%
Cc1ccc(NC(=O)CSc2nc(-c3ccco3)nc3cc(=O)[nH]n23)cc1	-5%	.	i	-1%	11%	.
CN(CCO)C(=O)c1cn(C2CCCN(Cc3cccc4ccccc34)C2)nn1 (configuration not stated)	.	.	i	.	.	.
Nc1cc2c(cc1Br)[nH]c(=O)c1ccccc12	10µM*	.	?	-98%	0%	.
Cc1nn(Cc2ccccc2)c(C)c1/C=N/NC(=O)c1ccccc1O	-5%	11µM*	i	-6%	-3%	18µM*
COC(=O)/C(=N\Nc1ccccc1)Sc1nnc(-c2ccc(OC)cc2)n1C	3%	?	i	-19%	-2%	?
CC[C@H](C)[C@H](NC(=O)CNC(=O)[C@H](C)NC(=O)[C@H](C)N)C(=O)NCC(=O)N[C@H](C(=O)N[C@@H](CC(C)C)C(=O)N[C@H](C(=O)N[C@H](C(=O)O)C(C)C)[C@@H](C)O)[C@@H](C)CC	.	12%	.	.	.	3%
CCc1nc2nc(C)cc(Nc3cc(Cl)ccc3C)n2n1	-5%	.	i	-15%	-9%	.
O=C(C[n+]1cccc(I)c1)c1ccc(F)cc1	17%	.	.	-5%	.	.
Cc1cccc(-c2noc(CCCC(=O)Nc3cccnc3)n2)c1	?	-12%	?	-31%	-26%	?
CCN(CC)S(=O)(=O)c1ccc(C(=O)Nc2ccc(Cc3ccncc3)cc2)cc1	-7%	5.6µM*	i	-9%	?	3.5µM*
COc1cc2c(cc1OC)CN(C(=S)Nc1ccccc1)CC2	-9%	11µM*	i	-3%	-6%	-9%
COc1ccc(C(=O)NC(=S)NC(C)C)cc1Br	?	1.8µM*	i	-34%	31%	11µM*
CCCc1ccc(-c2cc(C(=O)N/N=C/c3ccc([N+](=O)[O-])o3)c3ccccc3n2)cc1	-18%	7.1µM*	?	-32%	2%	8.9µM*
O=C(NC(=S)Nc1nc(-c2ccccc2)cs1)c1cncc(Br)c1	0%	1.6µM*	i	-4%	6%	?
CCC(C)CC(C)CC(C)C(=O)/C=C(/O)C(C)CC(C)C/C=C/C(C)C(O)C(C)C(O)CC1CCC(C)(C)O1 (configuration not stated)	.	2%	.	.	.	?
COc1ccc(/C=N/n2c(C3CCCCC3)n[nH]c2=S)c(OC)c1	4%	3.5µM*	i	-9%	.	7.1µM*
O=C(Nc1ccc2cn[nH]c2c1)c1c(Cl)cccc1Cl	10%	30%	i	8%	2%	-2%
CC(=O)c1ccc(Cc2ccc(C(C)=O)s2)s1	-7%	.	i	-28%	.	.
CN(CC(=O)NCc1ccc(Cl)cc1)S(=O)(=O)c1ccc2c(c1)c(=O)n(C)c(=O)n2C	4%	.	i	3%	6%	.
COc1cc(/C=C/c2nc(C#N)c(N3CCCCC3)o2)cc(OC)c1OC	1%	.	.	-8%	.	.
Cc1ccc(C(=O)Nc2nc3ccc(S(C)(=O)=O)cc3s2)s1	-4%	3.2µM*	i	-28%	8%	?
SMILES	TGFb SMAD3 inh	RORgamma inh	ATXN viability	HepG2 viability	ATXN2 expr inh	VP16 counter
Cc1ccc(-n2c(C)cc(C(=O)COC(=O)c3ccc[nH]c3=O)c2C)cc1C	0%	-38%	i	-1%	-14%	0.02µM*
O=C(CSc1nnc2c3ccccc3c3ccccc3c2n1)Nc1ccccc1	.	-3%	.	.	.	-2%
OC(CNC1CCCc2ccccc21)COc1ccc2ccccc2c1 (configuration not stated)	?	-1%	?	-89%	.	2%
C[C@H](NC(=O)c1nc[nH]c1C(=O)NC1CCN(C(=O)OC(C)(C)C)CC1)C(=O)OCc1ccccc1	-12%	14µM*	?	1%	-5%	?
CCN(CC)C(=O)C1=C(C)N(Cc2ccccc2)C(=O)C(CC(=O)NCc2cccc3ccccc23)C1 (configuration not stated)	-16%	.	i	-24%	-22%	.
CCn1nc(C)c(/C=N/NC(=O)c2ccoc2C)c1C	20%	?	i	-10%	-9%	-22%
Cc1nn(CCc2n[nH]c(=S)n2C)c(C)c1Br	12%	-26%	i	-63%	-2%	11%
CCc1cccc(N2C(=O)CSC23C(=O)Nc2ccccc23)c1 (configuration not stated)	-9%	.	i	-17%	9%	.
Fc1ccc(N2CCN(c3ncnc4c3nc3n4CCCC3)CC2)cc1	?	.	i	-26%	-27%	.
CCOC(=O)c1ccccc1NC(=O)CCOc1ccccc1	-1%	.	.	-12%	.	.
COc1cccc(/C=N/NC(=O)c2cc3c(OC)ccc(OC)c3[nH]2)c1O	?	1.6µM*	i	0%	.	2.8µM*
Cc1ccc(NC(=S)NC(=O)c2ccc(Br)o2)c(C)c1	0%	2.2µM*	i	0%	23%	?
Cn1c(C(=O)N2CCN(C(=O)c3ccco3)CC2)cc2c(=O)n3ccccc3nc21	-3%	25%	.	-13%	-5%	14µM*
CN1CCN(c2ccc(-c3ccc4ccccc4n3)cc2)CC1	0%	0.32µM*	.	-34%	0.38µM*	?
FC(F)Oc1ccccc1NC(=S)NCCc1ccccc1	21%	.	i	-7%	-15%	.
Cc1ccc(-c2cc(-c3ccccc3[N+](=O)[O-])[nH]n2)c(O)c1	-21%	18µM*	i	-48%	84%	?
CCn1ncc(Br)c1C(=O)Nc1nccs1	-9%	13µM*	i	-5%	-1%	?
CCC(=O)N1CCC(C)(C(=O)NCc2cccc(OC)c2)C1 (configuration not stated)	1%	.	i	-2%	10%	.
